Results reported in PubChem BioAssay AID1159580 (chemical genetic matrix, 2015).
In all, about 5,500 compounds went through this assay and about 2,000 (36%) were called active. Inconclusive results (about 18%) are left out. Cut-off read from the data, not from the text of the source: active = normalized growth mostly below about 0.91 (no sharp cut-off); inconclusive = no clear call, values can overlap the other calls; inactive = mostly above about 0.92. This is one part of the list.

Assay: chemical genetic growth profiling, strain panel (AID 1159580);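 note: tested at 20 µM; growth read once vehicle control cultures reached saturation at 30 °C; 1 = growth at the plate median or of vehicle wells; lower values mean less growth of the strain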
Conditions: S. cerevisiae deletion strains, growth OD
[1] = locus YHR030C, strain SLT2, active compounds read low
[2] = locus YHR079C, strain IRE1, active compounds read low
[3] = locus YJL095W, strain BCK1, active compounds read low
[4] = locus YJR066W, strain TOR1, active compounds read low
[5] = locus YLR113W, strain HOG1, active compounds read low
[6] = locus YNL183C, strain NPR1, active compounds read low
[7] = locus YOR231W, strain MKK1, active compounds read low
[8] = locus YPL256C, strain CLN2, active compounds read low

Measured: normalized growth

Cc1ccccc1/C=C/c1c[nH]c2ccccc12
inactive: locus YAR019C, strain CDC15, active compounds read low 0.937 | locus YBL105C, strain PKC1, active compounds read low 0.961 | locus YBR135W, strain CKS1, active compounds read low 0.946 | locus YBR136W, strain MEC1, active compounds read low 0.954 | locus YBR160W, strain CDC28, active compounds read low 0.951 | locus YDL017W, strain CDC7, active compounds read low 0.955 | locus YDL028C, strain MPS1, active compounds read low 0.963 | locus YDL101C, strain DUN1, active compounds read low 0.953 | locus YDL108W, strain KIN28, active compounds read low 0.949 | locus YDL132W, strain cdc53, active compounds read low 0.942 | locus YDL214C, strain PRR2, active compounds read low 0.902 | locus YDR052C, strain DBF4, active compounds read low 0.95 | locus YDR054C, strain cdc34, active compounds read low 0.985 | locus YDR226W, strain ADK1, active compounds read low 0.949 | locus YDR477W, strain SNF1, active compounds read low 0.924 | locus YER123W, strain YCK3, active compounds read low 0.855 | locus YER133W, strain GLC7, active compounds read low 0.906 | locus YFL009W, strain cdc4, active compounds read low 0.945 | locus YFL029C, strain CAK1, active compounds read low 0.92 | locus YFR003C, strain YPI1, active compounds read low 0.958 | locus YFR019W, strain FAB1, active compounds read low 0.924 | locus YFR028C, strain CDC14, active compounds read low 0.955 | locus YGR040W, strain KSS1, active compounds read low 0.916 | locus YGR052W, strain FMP48, active compounds read low 0.965 | locus YGR092W, strain DBF2, active compounds read low 0.858 | [1] 0.921 | [2] 0.948 | locus YHR082C, strain KSP1, active compounds read low 0.937 | locus YHR205W, strain SCH9, active compounds read low 0.88 | locus YIL147C, strain SLN1, active compounds read low 0.956 | [3] 0.946 | locus YJL128C, strain PBS2, active compounds read low 0.906 | locus YJL157C, strain FAR1, active compounds read low 0.895 | locus YJR016C, strain ILV3, active compounds read low 0.952 | locus YJR066W, strain TOR1 (second series), active compounds read low 0.882 | [4] 0.955 | locus YKL048C, strain ELM1, active compounds read low 0.948 | locus YKL067W, strain YNK1, active compounds read low 0.91 | locus YKL101W, strain HSL1, active compounds read low 0.94 | locus YKL193C, strain SDS22, active compounds read low 0.948 | locus YKL203C, strain TOR2, active compounds read low 0.989 | locus YLR133W, strain CKI1, active compounds read low 0.931 | locus YLR403W, strain SFP1, active compounds read low 0.893 | locus YML070W, strain DAK1, active compounds read low 0.891 | locus YMR001C, strain CDC5, active compounds read low 0.937 | locus YMR205C, strain PFK2 (second series), active compounds read low 0.934 | locus YMR277W, strain FCP1, active compounds read low 0.959 | locus YNL006W, strain LST8, active compounds read low 0.955 | locus YNL020C, strain ARK1, active compounds read low 0.912 | locus YNL161W, strain CBK1, active compounds read low 0.953 | [6] 0.94 | locus YNL207W, strain RIO2, active compounds read low 0.948 | locus YNL222W, strain SSU72, active compounds read low 0.946 | locus YNL307C, strain MCK1 (second series), active compounds read low 0.941 | locus YOL078W, strain AVO1, active compounds read low 0.946 | locus YOL136C, strain PFK27, active compounds read low 0.887 | locus YOR061W, strain CKA2, active compounds read low 0.895 | locus YOR119C, strain RIO1, active compounds read low 0.943 | [7] 0.923 | locus YOR329C, strain SCD5, active compounds read low 0.961 | locus YPL031C, strain PHO85, active compounds read low 0.914 | locus YPL153C, strain RAD53, active compounds read low 0.931 | locus YPL204W, strain HRR25, active compounds read low 0.941 | locus YPL209C, strain IPL1, active compounds read low 0.95 | [8] 0.91 | locus YPR025C, strain CCL1, active compounds read low 0.955 | locus YPR106W, strain ISR1, active compounds read low 0.964 | locus YPR111W, strain DBF20, active compounds read low 0.952 | strain NNK1, active compounds read low 0.961 | strain TSCII, active compounds read low 0.947
active: [5] 0.784

Cc1c[nH]c2ccccc12
inactive: [1] 0.992 | [2] 0.979 | [3] 0.999 | [4] 0.94 | [5] 0.945 | [6] 0.927 | [7] 1 | [8] 1.02

Cc1ccccc1/C=C/C1=NCCN1
inactive: locus YAL013W, strain DEP1, active compounds read low 0.997 | locus YAL040C, strain CLN3, active compounds read low 1.09 | locus YCL061C, strain MRC1 (second series), active compounds read low 1.01 | locus YDR150W, strain NUM1, active compounds read low 1.02 | locus YDR363W, strain ESC2, active compounds read low 0.999 | locus YER002W, strain NOP16, active compounds read low 1.01 | locus YGR078C, strain PAC10, active compounds read low 0.982 | locus YJR075W, strain HOC1, active compounds read low 0.997 | locus YMR263W, strain SAP30, active compounds read low 0.995 | locus YMR307W, strain GAS1, active compounds read low 0.978 | locus YNL175C, strain NOP13, active compounds read low 1 | locus YNL197C, strain WHI3, active compounds read low 0.993 | locus YNL224C, strain SQS1, active compounds read low 0.991 | locus YOR083W, strain WHI5 (second series), active compounds read low 0.991
